Here are results for nine molecules from PubChem BioAssay.

Assay [1] in a line: compound effects on lung adenocarcinoma cell viability – A549, calcein-AM fluorescence, 48 h, basal, profiling panel (AID 1162). Note: test concentration not given here. Particulars: higher = more signal.
The nature of assay [2]: compound effects on differentiated 3T3-L1 adipocyte viability – cell-based, 3T3-L1 adipocytes, calcein-AM fluorescence, 48 h, basal, profiling panel (AID 1163). Note: test concentration not given here. The following applies: 3T3-L1 adipocytes viability, higher = more signal.
Assay [3] is described as follows: compound effects on hepatocellular carcinoma cell viability – HepG2, calcein-AM fluorescence, 48 h, basal, profiling panel (AID 1164). Note: test concentration not given here. The following applies: higher = more signal.
The nature of assay [4]: compound effects on multiple myeloma cell viability – MM1S, calcein-AM fluorescence, 48 h, basal, profiling panel (AID 1165).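 Note: viability of MM1S multiple myeloma cells under basal unstimulated conditions; test concentration not given here.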 Particulars: higher = more signal.
Assay [5] is described as follows: calcein-AM signal in unstimulated myeloma cells – cell-based, calcein-AM fluorescence, 48 h, PK04 Diversity Set, profiling panel (AID 1166).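 Note: cells grown under basal conditions without added stimulus; test concentration not given here.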 Particulars: RPMI8226 myeloma viability, higher = more signal.
A short description of assay [6]: JC-1 mitochondrial signal, unstimulated HepG2 cells – cell-based, JC-1 fluorescence, 24 h, 100 nL compound, profiling panel (AID 1167). Note: test concentration not given here. The following applies: HepG2 mitochondrial potential, higher = more signal.
A short description of assay [7]: JC-1 mitochondrial signal, unstimulated adipocytes – cell-based, JC-1 fluorescence, 3T3-L1 adipocytes, 24 h, 100 nL compound, profiling panel (AID 1168). Note: test concentration not given here. Particulars: JC-1 mitochondrial fluorescence, higher = more signal, called active from +8 up or from −8 down.
Assay [8] in a line: JC-1 mitochondrial signal, unstimulated myeloma cells – cell-based, JC-1 fluorescence, RPMI8226, 24 h, 100 nL compound, profiling panel (AID 1169). Note: test concentration not given here. Particulars: JC-1 mitochondrial potential fluorescence, higher = more signal.
Assay [9] can be described thus: JC-1 mitochondrial signal, unstimulated MM1S myeloma – cell-based, JC-1 fluorescence, 24 h, 100 nL compound, profiling panel (AID 1170). Note: test concentration not given here. The following applies: MM1S mitochondrial potential, higher = more signal.
Assay [10] can be described thus: resazurin metabolic signal in A549 cells – cell-based, resazurin fluorescence, 24 h, PK04 Diversity Set, profiling panel (AID 1171). Note: test concentration not given here. The following applies: A549 viability, higher = more signal, called active from +8 up or from −8 down.
Assay [11] is described as follows: resazurin metabolic signal in HepG2 cells – cell-based, resazurin fluorescence, 24 h, PK04 Diversity Set, profiling panel (AID 1172). Note: test concentration not given here. The following applies: HepG2 viability, higher = more signal. A general note: The colour change of resazurin is a common sign of viable cells or microbes.
Assay [12] can be described thus: budding yeast growth changes without added modifier – OD600, strain BY4716, 24 h, basal condition, primary screen (AID 1173). Particulars: S. cerevisiae BY4716 growth, OD600, 24 h; higher = more signal, called active from +8 up or from −8 down.
Assay [13] in a line: viability profiling in MM1S myeloma cells – cell-based, resazurin fluorescence, basal, 24 h, PK04 Diversity Set, profiling panel (AID 1174). Note: test concentration not given here. Particulars: higher = more signal, called active from +8 up or from −8 down.
The target of assay [14] is Dihydroorotate dehydrogenase (quinone), mitochondrial (Plasmodium falciparum (isolate 3D7)) (UniProt Q08210). The assay is described as follows: inhibition of P. falciparum DHODH – biochemical, C-terminal His tag, absorbance 600 nm, primary screen (AID 1175).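 Note: recombinant parasite enzyme with a five histidine tag at its C terminus; test concentration not given here.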 The following applies: PfDHODH enzyme, DCIP absorbance 600 nm; higher = more signal, called active from +8 up or from −8 down.

Assay [15] is described as follows: inhibition of PAO1 biofilm formation – strain PAO1, LB-PBS medium, absorbance 600 nm, primary screen (AID 1176). Note: test concentration not given here. Particulars: P. aeruginosa PAO1 growth/biofilm, A600, 12 h; higher = more signal.
Assay [16] can be described thus: growth modulation of vineyard yeast isolate – strain RM11-1a, OD600, basal, 24 h, primary screen (AID 1177).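 Note: cultures grown under basal conditions with no added stressor; test concentration not given here.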 Particulars: S. cerevisiae RM11-1a growth, OD600, 24 h; higher = more signal, called active from +8 up or from −8 down.
Assay [17] can be described thus: growth of efflux-deficient E. coli DRC39 – strain DRC39, OD650, 24 h, E. coli filamentation inducers, primary screen (AID 1178).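 Note: growth measured as culture turbidity by optical density at 650 nm; test concentration not given here.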 Particulars: E. coli DRC39 acrAB, higher = more signal, called active from +8 up or from −8 down.
Assay [18] in a line: growth of efflux-deficient E. coli DRC39 – strain DRC39, OD650, 48 h, E. coli filamentation inducers, primary screen (AID 1179).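 Note: screen aims at cell division blockers that make cells filament.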 Particulars: E. coli DRC39 delta-acrAB growth, higher = more signal, called active from +8 up or from −8 down.
Assay [19] is described as follows: viability profiling in RPMI8226 myeloma cells – cell-based, resazurin fluorescence, basal, 24 h, PK04 Diversity Set, profiling panel (AID 1180).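 Note: RPMI8826 multiple myeloma cell line at 5000 cells per well; test concentration not given here.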 The following applies: higher = more signal.
In assay [20] the target is E3 ubiquitin-protein ligase XIAP (Homo sapiens) (UniProt P98170). The assay is described as follows: small molecules binding XIAP protein – biophysical, small-molecule microarray, fluorescence 635 nm, primary screen (AID 1181).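 Note: score merges 667 nm emission and signal to noise over triplicate slides.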 Particulars: higher = more signal.

Each structure is given as a SMILES string. Calls of active or inactive are those of the source. Unless noted, the rule behind the calls is not given here.

Dihydroorotate dehydrogenase (quinone), mitochondrial (Plasmodium falciparum (isolate 3D7)), sequence (Q08210 whole entry, looked up): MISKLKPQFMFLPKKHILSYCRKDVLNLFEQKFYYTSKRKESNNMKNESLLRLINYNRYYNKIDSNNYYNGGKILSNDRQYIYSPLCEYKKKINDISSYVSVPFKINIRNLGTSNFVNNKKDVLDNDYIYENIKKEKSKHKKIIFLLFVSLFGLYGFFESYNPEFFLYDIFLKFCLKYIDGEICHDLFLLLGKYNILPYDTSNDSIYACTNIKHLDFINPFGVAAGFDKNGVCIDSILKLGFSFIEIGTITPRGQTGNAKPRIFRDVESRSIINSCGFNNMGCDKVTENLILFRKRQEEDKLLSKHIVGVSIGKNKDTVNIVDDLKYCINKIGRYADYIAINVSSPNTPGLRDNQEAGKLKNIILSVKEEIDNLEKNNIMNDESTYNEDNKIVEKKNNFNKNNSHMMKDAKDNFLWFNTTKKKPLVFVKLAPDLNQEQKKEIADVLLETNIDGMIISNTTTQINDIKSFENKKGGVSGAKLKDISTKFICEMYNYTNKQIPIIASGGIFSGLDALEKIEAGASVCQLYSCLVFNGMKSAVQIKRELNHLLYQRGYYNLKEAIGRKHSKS
E3 ubiquitin-protein ligase XIAP (Homo sapiens), sequence (P98170 whole entry, looked up): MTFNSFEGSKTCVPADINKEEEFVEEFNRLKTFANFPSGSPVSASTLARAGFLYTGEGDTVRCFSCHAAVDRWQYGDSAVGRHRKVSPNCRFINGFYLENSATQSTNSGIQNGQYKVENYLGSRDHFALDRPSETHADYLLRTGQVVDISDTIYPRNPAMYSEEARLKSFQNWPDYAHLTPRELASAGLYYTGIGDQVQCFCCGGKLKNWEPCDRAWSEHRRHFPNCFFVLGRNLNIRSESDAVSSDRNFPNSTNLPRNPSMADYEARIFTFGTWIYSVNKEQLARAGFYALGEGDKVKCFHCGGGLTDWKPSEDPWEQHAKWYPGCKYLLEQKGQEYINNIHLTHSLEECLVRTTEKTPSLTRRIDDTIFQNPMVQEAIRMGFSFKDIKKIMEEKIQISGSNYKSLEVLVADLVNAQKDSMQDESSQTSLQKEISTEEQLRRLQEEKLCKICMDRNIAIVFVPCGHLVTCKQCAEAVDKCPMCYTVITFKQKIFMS

Take `CC(C)[Si]1(C(C)C)OCc2cc(-c3ccc(-c4ccc(Cl)c(Cl)c4)o3)nc(-c3ccc(Oc4ccccc4)cc3)c21`: the z-score was -0.222 in assay [1]; -1.06 in [2]; -0.879 in [3]; 0.0719 in assay [4]; -0.605 in assay [5]; 0.213 in assay [6]. In addition, the z-score in assay [7] is -0.966 (inactive); in assay [8], 0.17; in [9], 0.0397; in assay [10] it was -0.232 (inactive); in assay [11], -0.213; in [12], -3.1 (inactive). For the same molecule, the z-score in assay [13] is -0.0996 (inactive); in assay [15], 0.574 (inactive); in assay [16], 1.95 (inactive); in assay [17], 0.223 (inactive); in [18] it was -0.262 (inactive); in [19], -0.133. For the same molecule, the composite z-score in [14] is 0.936 (inactive); in assay [20], 0.114.

Take `CN1C(=O)C2CC=C(C3=CCO[C@@H]3[C@H]3CCCN3S(=O)(=O)c3ccccc3[N+](=O)[O-])CC2C1=O` (stereo not given in full): the z-score was -0.477 in [1]; 0.102 in assay [2]; 0.302 in assay [3]; -0.355 in [4]; -0.0289 in assay [5]; -1.25 in assay [6]. Further, the z-score in assay [7] was -0.655 (inactive); in [8], -0.12; in assay [9] it was -0.242; in [10], 0.47 (inactive); in assay [11] it was 0.277; in [12] it was 0.175 (inactive). The z-score in [13] is -0.354 (inactive); in assay [15], 0.425 (inactive); in assay [16] it was 0.0123 (inactive); in assay [17], 0.527 (inactive); in [18], 0.189 (inactive); in assay [19], 0.0213. Further, the composite z-score was -0.912 (inactive) in [14] and -0.187 in assay [20].

In the case of `COCCCNC(=O)[C@@]1(c2ccc([N+](=O)[O-])cc2)CC(=O)N(C2CCCCC2)[C@@H]1c1ccc(CO)cc1I`, the z-score in [1] was 1.22; in assay [2] it was 0.944; in assay [3], 0.857; in [4], -1.41; in assay [5], -0.0154; in assay [6], 2.88. For the same molecule, the z-score in [7] is 0.802 (inactive); in assay [8], 0.496; in [9], 0.106; in assay [10], 1.38 (inactive); in assay [11] it was 0.545; in assay [12], -0.24 (inactive). Besides, the z-score in assay [13] is 0.678 (inactive); in [15] it was 0.966 (inactive); in assay [16] it was -0.251 (inactive); in assay [17] it was 0.0675 (inactive); in assay [18], -0.279 (inactive); in [19], 1.16. In addition, the composite z-score in assay [14] was 0.219 (inactive); in [20] it was 0.0449.

Consider `O=C1OCCC/C=C\[C@H]2OC34C=CCN(Cc5ccccc5)C(=O)[C@H]3N(CCO)C(=O)[C@@H]4C12` (stereo not given in full), for which the z-score in assay [1] is 0.457; in assay [2] it was -0.728; in [3] it was 1.21; in assay [4] it was 1.64; in [5], 0.998; in [6] it was 1.03. For the same molecule, the z-score in assay [7] was 0.857 (inactive); in assay [8], -0.0351; in assay [9] it was -0.27; in assay [10], 0.263 (inactive); in [11], -0.122; in [12], -0.662 (inactive). The z-score was 0.99 (inactive) in [13]; -0.152 (inactive) in assay [15]; -0.23 (inactive) in assay [16]; 1.68 (inactive) in [17]; 1.89 (inactive) in assay [18]; 0.936 in assay [19]. In addition, the composite z-score in [14] is -0.0771 (inactive); in assay [20] it was 0.0015.

For `COC(=O)[C@@]1(Cc2ccccc2)[C@H]2c3cc(C(=O)N(C)C)n(Cc4nc5ccccc5[nH]4)c3C[C@H]2CN1C(=O)c1ccccc1`, the z-score in assay [1] is 0.173; in assay [2], -0.232; in assay [3], 0.858; in assay [4], -0.013; in assay [5], -0.191; in [6] it was -0.3. The z-score in assay [7] was 0.385 (inactive); in assay [8], -0.303; in assay [9], -0.701; in assay [10], 0.0716 (inactive); in assay [11] it was 1.17; in [12], -0.541 (inactive). The z-score in [13] was -0.204 (inactive); in [15], 0.92 (inactive); in assay [16], -0.706 (inactive); in assay [17], 1.04 (inactive); in assay [18], 0.0023 (inactive); in [19] it was -0.139. Moreover, the composite z-score in [14] is -0.862 (inactive); in [20], 0.0747.

`O=C1NC(=O)C2C1C=CC(C(O)c1ccc(F)cc1)N2Nc1ccc(Cl)cc1Cl` (stereo not given): the z-score in assay [1] was -2.35; in [2], -0.275; in assay [3] it was -3.57; in assay [4], -2.88; in assay [5] it was -2.29; in assay [6] it was -3.47. Also, the z-score was -0.472 (inactive) in [7]; -0.0645 in [8]; 0.174 in assay [9]; -2.11 (inactive) in assay [10]; -2.15 in [11]; -16.3 (active) in [12]. Also, the z-score in assay [13] was -1.28 (inactive); in [15], 1.06 (inactive); in assay [16] it was -8.86 (active); in assay [17], -0.2 (inactive); in assay [18], -1.52 (inactive); in assay [19] it was -1.79. For the same molecule, the composite z-score is 0.827 (inactive) in [14] and 0.285 in [20].

`C[N+](C)(C)CCCC[C@@H]1NC(=O)[C@H]2C[C@@H](C(=O)NCCCCCN)[C@@H](c3ccc(O)cc3)N2C1=O`: the z-score was 2.02 in assay [1]; 0.727 in assay [2]; -0.224 in [3]; -1.68 in assay [4]; -0.145 in assay [5]; 1.66 in assay [6]. Moreover, the z-score in assay [7] was -0.359 (inactive); in [8], 0.144; in [9], -0.292; in [10] it was 0.78 (inactive); in assay [11], 0.372; in [12], -0.589 (inactive). The z-score in assay [13] is 0.715 (inactive); in assay [15], -1.14 (inactive); in assay [16], -0.683 (inactive); in assay [17] it was 0.553 (inactive); in assay [18] it was 0.751 (inactive); in assay [19] it was 1.24. The composite z-score was -1.86 (inactive) in assay [14] and 0.0017 in [20].

For the molecule `C[N+](C)(C)CCCC[C@@H]1NC(=O)[C@H]2C[C@@H](C(=O)O)[C@@H](c3ccc(O)cc3)N2C1=O`, the z-score in [1] was 0.434; in [2] it was 0.291; in [3] it was 0.0336; in assay [4], -3.12; in assay [5], 0.442; in assay [6] it was 1.93. In addition, the z-score was -0.301 (inactive) in assay [7]; -0.2 in [8]; -1.26 in [9]; 0.554 (inactive) in assay [10]; 0.363 in assay [11]; -1.58 (inactive) in [12]. Also, the z-score in assay [13] is 1.03 (inactive); in assay [15], 0.475 (inactive); in [16], -0.944 (inactive); in [17], 1.38 (inactive); in assay [18], 1.57 (inactive); in assay [19], 0.925. In addition, the composite z-score in assay [14] is -0.406 (inactive); in [20], -0.0595.

As for `C=C(CC1([C@@H](NP(=O)(c2ccccc2)c2ccccc2)[C@H]2C[C@@H]2CCCC)CC1)c1cccc(OC)c1`, the z-score in assay [1] was -1.61; in [2] it was -0.803; in [3], -0.96; in [4], -3.47; in assay [5] it was -4.72; in assay [6], -1.28. The z-score in assay [7] is -0.532 (inactive); in assay [8], -0.799; in assay [9], -0.366; in assay [10], 6.21 (inactive); in assay [11], 2.56; in [12], 2.17 (inactive). Also, the z-score was 1.08 (inactive) in assay [13]; 0.0944 (inactive) in assay [15]; 1.61 (inactive) in [16]; -0.283 (inactive) in [17]; -0.216 (inactive) in [18]; 3.23 in [19]. Also, the composite z-score in assay [14] is -0.0873 (inactive); in [20] it was 0.219.
